Measured values as given in the supplement of paper PMC11732987, “Enantioselective OTUD7B fragment discovery through chemoproteomics screening and high-throughput optimisation” (Communications Chemistry, 2025).

Columns and labels:
Assay in all cases: log2 ratio of Biotin-Ahx-Ub-VS probe labelling (fragment/DMSO); higher = less target engagement (more negative = stronger competition), active = hit call of the paper (q ≤ 0.05, log2 ratio ≤ -1)
Conditions in all cases: compound concentration: 200 uM; treatment time: 3 h
[1] = target: T1, USP19 (UniProt O94966)
T1 sequence (whole entry): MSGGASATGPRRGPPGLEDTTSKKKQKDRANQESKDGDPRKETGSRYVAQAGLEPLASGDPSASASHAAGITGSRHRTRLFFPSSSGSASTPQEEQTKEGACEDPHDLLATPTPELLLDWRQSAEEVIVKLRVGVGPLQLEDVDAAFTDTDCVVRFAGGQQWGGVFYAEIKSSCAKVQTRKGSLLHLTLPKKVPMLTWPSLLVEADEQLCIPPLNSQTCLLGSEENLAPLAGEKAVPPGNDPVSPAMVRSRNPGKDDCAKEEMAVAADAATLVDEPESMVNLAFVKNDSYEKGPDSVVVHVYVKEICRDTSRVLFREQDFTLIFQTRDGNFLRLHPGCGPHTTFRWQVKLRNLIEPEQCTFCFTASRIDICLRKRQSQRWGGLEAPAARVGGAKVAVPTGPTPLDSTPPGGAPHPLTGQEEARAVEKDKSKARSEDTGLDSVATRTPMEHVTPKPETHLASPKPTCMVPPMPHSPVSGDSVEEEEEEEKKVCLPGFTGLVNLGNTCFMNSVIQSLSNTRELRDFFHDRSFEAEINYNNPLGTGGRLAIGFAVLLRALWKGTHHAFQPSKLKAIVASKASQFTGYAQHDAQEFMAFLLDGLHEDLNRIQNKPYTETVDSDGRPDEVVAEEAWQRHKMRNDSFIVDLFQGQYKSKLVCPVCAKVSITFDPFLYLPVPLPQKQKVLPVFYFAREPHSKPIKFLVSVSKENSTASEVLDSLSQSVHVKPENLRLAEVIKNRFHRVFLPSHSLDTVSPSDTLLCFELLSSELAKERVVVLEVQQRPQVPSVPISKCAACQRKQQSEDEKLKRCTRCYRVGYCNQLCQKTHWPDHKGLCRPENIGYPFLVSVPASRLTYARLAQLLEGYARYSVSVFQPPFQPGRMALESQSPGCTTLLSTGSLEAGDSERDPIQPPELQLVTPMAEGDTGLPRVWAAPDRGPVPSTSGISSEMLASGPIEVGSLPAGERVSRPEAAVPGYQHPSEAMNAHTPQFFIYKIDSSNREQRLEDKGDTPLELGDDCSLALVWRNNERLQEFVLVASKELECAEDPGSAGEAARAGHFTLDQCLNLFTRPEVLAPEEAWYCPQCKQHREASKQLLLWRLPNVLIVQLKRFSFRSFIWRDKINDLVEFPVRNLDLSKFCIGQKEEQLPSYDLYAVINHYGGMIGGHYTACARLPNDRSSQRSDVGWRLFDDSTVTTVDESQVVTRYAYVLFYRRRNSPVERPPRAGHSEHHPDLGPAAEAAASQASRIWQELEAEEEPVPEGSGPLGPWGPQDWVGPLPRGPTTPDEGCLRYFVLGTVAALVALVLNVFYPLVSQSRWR
Summary of the method: (§1)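 The table lists average log2 ratios of fragment over vehicle, from an unpaired t-test on global-median-normalised Spectronaut label-free quantities. Proteins with ≥2 unique peptides were used. Samples were HEK293T lysate (495 µg) treated in triplicate with fragment at 200 µM or vehicle for 3 h, then with Biotin-Ahx-Ub-VS (0.5 µM final) for 1 h, with labelled DUBs NeutrAvidin-enriched and run by diaPASEF LC-MS/MS.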

[2] = target: USP24 (UniProt Q9UPU5)
Sequence of USP24 (Q9UPU5 whole entry): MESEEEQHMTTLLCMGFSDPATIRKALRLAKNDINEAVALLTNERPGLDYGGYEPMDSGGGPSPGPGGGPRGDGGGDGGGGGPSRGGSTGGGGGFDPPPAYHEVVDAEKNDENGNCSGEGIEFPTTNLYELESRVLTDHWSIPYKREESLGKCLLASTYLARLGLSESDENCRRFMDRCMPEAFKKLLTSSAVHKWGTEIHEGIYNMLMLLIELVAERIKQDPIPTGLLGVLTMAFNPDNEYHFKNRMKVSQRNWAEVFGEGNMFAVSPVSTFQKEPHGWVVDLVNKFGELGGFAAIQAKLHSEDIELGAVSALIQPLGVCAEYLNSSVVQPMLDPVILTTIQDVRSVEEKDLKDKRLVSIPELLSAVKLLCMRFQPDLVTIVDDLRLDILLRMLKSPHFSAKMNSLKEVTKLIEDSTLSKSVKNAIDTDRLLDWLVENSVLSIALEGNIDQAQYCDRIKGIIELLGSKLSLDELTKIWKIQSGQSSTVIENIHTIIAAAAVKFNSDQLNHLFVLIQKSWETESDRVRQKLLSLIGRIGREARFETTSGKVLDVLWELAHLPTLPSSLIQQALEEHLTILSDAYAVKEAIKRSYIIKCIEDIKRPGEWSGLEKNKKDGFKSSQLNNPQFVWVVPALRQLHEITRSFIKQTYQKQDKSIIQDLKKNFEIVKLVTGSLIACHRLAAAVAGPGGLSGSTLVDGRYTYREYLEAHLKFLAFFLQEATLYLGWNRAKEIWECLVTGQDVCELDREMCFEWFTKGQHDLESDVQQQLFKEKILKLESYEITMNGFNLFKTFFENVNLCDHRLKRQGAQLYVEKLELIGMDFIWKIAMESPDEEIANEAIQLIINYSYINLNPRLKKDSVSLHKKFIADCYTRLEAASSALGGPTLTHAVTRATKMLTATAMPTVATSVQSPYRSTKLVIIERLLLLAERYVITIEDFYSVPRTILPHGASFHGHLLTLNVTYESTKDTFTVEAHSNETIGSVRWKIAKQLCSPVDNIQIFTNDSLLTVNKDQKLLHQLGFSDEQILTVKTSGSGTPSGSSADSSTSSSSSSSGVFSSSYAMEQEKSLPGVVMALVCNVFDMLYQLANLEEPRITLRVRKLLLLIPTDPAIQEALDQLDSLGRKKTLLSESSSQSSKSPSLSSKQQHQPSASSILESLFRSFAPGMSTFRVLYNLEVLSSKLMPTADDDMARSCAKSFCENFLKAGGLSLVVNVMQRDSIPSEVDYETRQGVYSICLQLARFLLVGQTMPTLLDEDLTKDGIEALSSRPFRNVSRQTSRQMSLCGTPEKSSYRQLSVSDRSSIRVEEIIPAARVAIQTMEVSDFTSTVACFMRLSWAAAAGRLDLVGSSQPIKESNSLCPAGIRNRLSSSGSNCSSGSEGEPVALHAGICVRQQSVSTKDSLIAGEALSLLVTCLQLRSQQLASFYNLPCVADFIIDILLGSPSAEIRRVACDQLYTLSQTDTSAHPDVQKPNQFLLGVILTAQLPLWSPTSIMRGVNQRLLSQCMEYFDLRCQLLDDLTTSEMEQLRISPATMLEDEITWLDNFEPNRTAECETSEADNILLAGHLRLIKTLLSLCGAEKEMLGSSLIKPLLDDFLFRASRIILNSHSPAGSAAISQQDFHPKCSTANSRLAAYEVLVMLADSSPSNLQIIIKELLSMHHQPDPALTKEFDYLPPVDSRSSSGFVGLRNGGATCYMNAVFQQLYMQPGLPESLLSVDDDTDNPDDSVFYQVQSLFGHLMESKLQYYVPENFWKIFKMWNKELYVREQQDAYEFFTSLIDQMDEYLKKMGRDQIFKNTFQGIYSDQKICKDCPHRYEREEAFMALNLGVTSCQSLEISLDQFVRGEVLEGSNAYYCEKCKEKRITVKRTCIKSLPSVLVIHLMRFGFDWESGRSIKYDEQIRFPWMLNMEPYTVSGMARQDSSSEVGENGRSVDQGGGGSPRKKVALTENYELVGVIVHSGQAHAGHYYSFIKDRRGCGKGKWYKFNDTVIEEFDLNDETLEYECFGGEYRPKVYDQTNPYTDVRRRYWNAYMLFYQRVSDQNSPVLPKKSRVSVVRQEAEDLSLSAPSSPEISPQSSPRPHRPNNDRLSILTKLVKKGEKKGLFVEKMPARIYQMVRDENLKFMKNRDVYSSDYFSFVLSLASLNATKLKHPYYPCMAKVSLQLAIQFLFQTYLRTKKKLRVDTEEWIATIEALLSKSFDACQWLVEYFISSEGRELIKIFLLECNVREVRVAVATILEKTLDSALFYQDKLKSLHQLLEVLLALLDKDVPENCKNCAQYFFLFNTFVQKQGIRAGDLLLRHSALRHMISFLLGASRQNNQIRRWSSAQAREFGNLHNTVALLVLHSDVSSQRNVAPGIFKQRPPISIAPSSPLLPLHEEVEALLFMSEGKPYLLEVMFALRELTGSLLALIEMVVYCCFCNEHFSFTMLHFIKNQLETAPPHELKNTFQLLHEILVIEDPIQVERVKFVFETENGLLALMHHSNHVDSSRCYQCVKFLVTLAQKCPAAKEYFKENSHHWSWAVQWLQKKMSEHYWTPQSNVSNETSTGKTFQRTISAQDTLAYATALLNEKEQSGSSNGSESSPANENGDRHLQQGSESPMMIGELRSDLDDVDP
Summary of the method: as §1

[3] = target: T2, USP25 (UniProt Q9UHP3)
T2 sequence (whole entry): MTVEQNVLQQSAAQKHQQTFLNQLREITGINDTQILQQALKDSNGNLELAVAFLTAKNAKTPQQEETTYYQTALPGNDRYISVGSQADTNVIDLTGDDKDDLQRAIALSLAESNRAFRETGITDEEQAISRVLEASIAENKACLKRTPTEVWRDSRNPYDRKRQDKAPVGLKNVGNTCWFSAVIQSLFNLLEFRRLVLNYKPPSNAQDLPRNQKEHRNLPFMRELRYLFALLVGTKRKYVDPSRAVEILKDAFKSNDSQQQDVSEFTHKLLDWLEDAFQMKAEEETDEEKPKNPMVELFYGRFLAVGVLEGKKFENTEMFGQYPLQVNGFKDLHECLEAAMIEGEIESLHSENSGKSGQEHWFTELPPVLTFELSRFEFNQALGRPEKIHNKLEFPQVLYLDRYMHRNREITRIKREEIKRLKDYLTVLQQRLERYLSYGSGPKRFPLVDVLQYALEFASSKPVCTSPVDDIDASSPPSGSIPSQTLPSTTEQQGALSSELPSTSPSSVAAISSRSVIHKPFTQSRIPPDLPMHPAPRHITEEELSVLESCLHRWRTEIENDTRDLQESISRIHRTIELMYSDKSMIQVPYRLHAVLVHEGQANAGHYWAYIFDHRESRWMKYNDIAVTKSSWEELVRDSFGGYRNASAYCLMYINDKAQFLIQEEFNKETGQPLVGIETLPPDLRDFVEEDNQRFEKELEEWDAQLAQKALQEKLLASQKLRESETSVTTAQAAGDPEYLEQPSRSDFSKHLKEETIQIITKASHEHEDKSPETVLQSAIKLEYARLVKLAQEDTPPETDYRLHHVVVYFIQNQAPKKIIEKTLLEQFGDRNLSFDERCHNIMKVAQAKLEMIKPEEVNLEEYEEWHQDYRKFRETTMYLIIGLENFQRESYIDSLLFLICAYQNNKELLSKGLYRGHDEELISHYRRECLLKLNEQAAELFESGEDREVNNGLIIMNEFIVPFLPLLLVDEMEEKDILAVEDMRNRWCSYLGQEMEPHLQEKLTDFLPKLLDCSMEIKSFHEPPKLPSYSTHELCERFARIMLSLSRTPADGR
Summary of the method: as §1

[4] = target: T3, USP28 (UniProt Q96RU2)
T3 sequence (whole entry): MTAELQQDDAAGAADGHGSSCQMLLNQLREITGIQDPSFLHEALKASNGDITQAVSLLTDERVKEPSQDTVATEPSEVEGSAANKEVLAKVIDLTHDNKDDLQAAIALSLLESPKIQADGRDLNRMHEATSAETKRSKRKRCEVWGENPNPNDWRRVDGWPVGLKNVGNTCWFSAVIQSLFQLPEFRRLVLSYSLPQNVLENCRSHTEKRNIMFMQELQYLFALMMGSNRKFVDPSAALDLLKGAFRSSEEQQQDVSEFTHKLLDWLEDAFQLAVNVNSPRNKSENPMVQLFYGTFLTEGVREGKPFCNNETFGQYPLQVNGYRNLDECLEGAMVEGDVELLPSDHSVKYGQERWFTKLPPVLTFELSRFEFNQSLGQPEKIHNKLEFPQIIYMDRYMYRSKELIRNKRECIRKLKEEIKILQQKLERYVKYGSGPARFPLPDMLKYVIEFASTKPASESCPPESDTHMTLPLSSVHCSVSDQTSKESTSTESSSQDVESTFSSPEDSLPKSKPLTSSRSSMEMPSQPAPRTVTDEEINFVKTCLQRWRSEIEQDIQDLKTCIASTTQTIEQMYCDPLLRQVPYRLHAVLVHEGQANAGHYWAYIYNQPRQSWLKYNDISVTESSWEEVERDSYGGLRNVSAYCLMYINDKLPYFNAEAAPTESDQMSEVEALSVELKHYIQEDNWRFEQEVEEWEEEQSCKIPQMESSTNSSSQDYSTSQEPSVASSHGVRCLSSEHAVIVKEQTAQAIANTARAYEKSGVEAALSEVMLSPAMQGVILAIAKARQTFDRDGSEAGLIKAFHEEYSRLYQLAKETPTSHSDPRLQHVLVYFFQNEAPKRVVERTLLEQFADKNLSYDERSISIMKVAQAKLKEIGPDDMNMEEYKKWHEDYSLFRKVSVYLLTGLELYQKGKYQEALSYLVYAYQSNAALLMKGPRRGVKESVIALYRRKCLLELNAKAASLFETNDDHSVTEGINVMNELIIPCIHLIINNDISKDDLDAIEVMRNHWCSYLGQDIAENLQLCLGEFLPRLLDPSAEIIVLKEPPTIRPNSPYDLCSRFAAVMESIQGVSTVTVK
Summary of the method: as §1

Measured: log2 ratio of Biotin-Ahx-Ub-VS probe labelling

Cc1nc(CC2CCN(C(=O)CCl)CC2)no1
inactive: [1] -0.747 | [2] -0.783 | [3] -0.763 | [4] -0.873
